From PubChem
The full list was thinned out, with hits kept by preference.
NS1 inh: qHTS Assay for Inhibitors of Influenza NS1 Protein Function; Potency, µM (highest dose often 46.1 µM); hit rate 0.4% among 270,000; calls by dose curve; also: actives are rising curves; nearly all actives have a fitted effect of over 50% in size
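Read-out: OD600 growth recovery of NS1-expressing budding yeast. Cells grown overnight at 30C in -URA glucose medium, washed, resuspended and diluted 1:100 in 2% galactose assay medium, pH 6.0. Same strain lacking NS1 served as positive control.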
Cruzain inh noDet: qHTS Assay for Promiscuous and Specific Inhibitors of Cruzain (without detergent). Cruzipain (Trypanosoma cruzi), P25779. purified cruzain, Z-FR-AMC fluorescence, no detergent. Potency, µM, usual class: inhibitors. hit rate 2.3% among 200,000. AID 1476, 2009; also: nearly all actives have a fitted effect of over 40% in size
Target sequence (P25779 123-467 limits assumed): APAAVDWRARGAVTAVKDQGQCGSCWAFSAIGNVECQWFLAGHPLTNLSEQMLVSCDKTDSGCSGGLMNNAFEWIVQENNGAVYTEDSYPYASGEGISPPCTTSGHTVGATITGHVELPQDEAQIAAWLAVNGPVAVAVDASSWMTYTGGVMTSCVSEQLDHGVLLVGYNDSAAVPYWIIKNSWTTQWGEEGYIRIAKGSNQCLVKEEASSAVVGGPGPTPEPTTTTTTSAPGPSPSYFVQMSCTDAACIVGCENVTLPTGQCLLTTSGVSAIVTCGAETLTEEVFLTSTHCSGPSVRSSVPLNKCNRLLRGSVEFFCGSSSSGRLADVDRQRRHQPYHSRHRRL
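Purified cruzain at 1.5 nM, pre-incubated 15 min with compound at room temperature in 100 mM sodium acetate pH 5.5, 5 mM DTT, 0.00005% Triton X-100. Reaction started with 2 uM Z-FR-AMC; AMC fluorescence increase over 60 s gives rate.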
Cruzain Triton: qHTS Assay for Promiscuous and Specific Inhibitors of Cruzain (with detergent). hit rate 0.43% among 200,000. Cruzipain (Trypanosoma cruzi), P25779. purified cruzain, Z-FR-AMC fluorescence, 0.01% Triton. Potency, µM, actives largely listed as inhibitors; also: nearly all actives have a fitted effect of over 40% in size
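Enzyme 1.5 nM, Z-FR-AMC 2 uM, NaOAc 100 mM pH 5.5, DTT 5 mM, Triton X-100 0.01%; 15 min RT compound preincubation; kinetic ex360/em450, 60 s delta.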
Numbers stand for hits. Unless noted, calls follow the shape of the dose curve; as a rule, active = well fitted curve in the direction sought with a large enough effect; inconclusive = small, poorly fitted or top-dose-only effect, or another doubt; inactive = no such curve, though single readings can be large; an effect the other way counts as inactive or inconclusive.

Cc1ccc(C(=O)NC(=S)N2CCN(c3ccc([N+](=O)[O-])cc3)CC2)cc1 was read as NS1 inh inactive, Cruzain inh noDet inactive and Cruzain Triton inactive.
`Cc1ccc(S(=O)(=O)NCC(=O)OCN2C(=O)c3ccccc3C2=O)cc1` gave NS1 inh inactive, Cruzain inh noDet 25µM and Cruzain Triton 22µM.
Screening COc1ccccc1CC(=O)Nc1cc2oc3ccccc3c2cc1OC returned NS1 inh inactive, Cruzain inh noDet inactive and Cruzain Triton inactive.
CCOC(=O)CSc1nc2sc3c(c2c(=O)n1-c1ccccc1)CCN(C)C3 was read as NS1 inh inactive.
Screening O=C(Nc1ccc2c(c1)OCO2)C1(S(=O)(=O)c2ccc(Cl)cc2)CC1 returned NS1 inh inactive, Cruzain inh noDet inactive and Cruzain Triton inactive.
Screening COc1ccc(C(=O)NC(=S)Nc2cc3oc4ccccc4c3cc2OC)cc1 returned NS1 inh inactive, Cruzain inh noDet 7.94µM and Cruzain Triton inactive.
O=C(CCSc1nc(-c2ccco2)cc(C(F)(F)F)n1)NCc1ccccn1 was read as NS1 inh inactive, Cruzain inh noDet inactive and Cruzain Triton inactive.
Screening C/C(=N/NC(=O)c1ccc(C)s1)c1cccnc1 returned NS1 inh inactive.
Cc1ccc(S(=O)(=O)C(F)(F)F)cc1NC(=O)c1cccnc1 was read as NS1 inh inactive, Cruzain inh noDet inactive and Cruzain Triton inactive.
COC(=O)c1c(NC(=O)COC(=O)CNC(=O)C2CCCCC2)sc(C)c1C was read as NS1 inh inactive, Cruzain inh noDet 10µM and Cruzain Triton 4µM.
For CC(C)(C)NC(=O)NC(=O)COC(=O)c1cccc(F)c1 the results were NS1 inh inactive, Cruzain inh noDet inactive and Cruzain Triton inactive.
Cc1nn2cc(-c3ccc(-c4ccccc4)cc3)nc2s1 was read as NS1 inh inactive, Cruzain inh noDet 13µM and Cruzain Triton inactive.
Screening CCC(C)NC(=O)COC(=O)c1oc2ccccc2c1CSc1ccc(Cl)cc1 (stereo not given) returned NS1 inh inactive, Cruzain inh noDet 25µM and Cruzain Triton inactive.
CC1=C(C(=O)Nc2ccc(F)cc2)C(c2ccncc2)C2=C(CCCC2=O)N1 (stereo not given) was read as NS1 inh inactive, Cruzain inh noDet inactive and Cruzain Triton inactive.
Screening O=C(Nc1ccccc1N1CCCC1)c1cccc(-c2cc3ccccc3oc2=O)c1 returned NS1 inh inconclusive, Cruzain inh noDet 25µM and Cruzain Triton inactive.
O=C(c1ccncc1)N1CCC2(CC1)CN(c1ccccn1)C2 was read as Cruzain inh noDet inactive and Cruzain Triton inactive.
For O=C(Nc1ccc(N2CCOCC2)cc1)Nc1ccc2nc(-c3ccco3)c(-c3ccco3)nc2c1 the results were NS1 inh inactive, Cruzain inh noDet inconclusive and Cruzain Triton inconclusive.
Screening O=C(Nc1ccc2nc(-c3ccco3)c(-c3ccco3)nc2c1)NC1CC1 returned NS1 inh inactive, Cruzain inh noDet 2.5µM and Cruzain Triton 8.9µM.
Screening COc1cccc(NC(=O)CSc2ncnc3c2oc2ccccc23)c1 returned NS1 inh inactive, Cruzain inh noDet inactive and Cruzain Triton inactive.
For O=C(Nc1cccc2ccccc12)c1cccc([N+](=O)[O-])c1 the results were NS1 inh inactive.
`COCC(C)NC(C(=O)Nc1ccc(C)c(Cl)c1)c1ccccc1` (stereo not given) gave NS1 inh inactive, Cruzain inh noDet inactive and Cruzain Triton inactive.
For Cc1cc(C(=O)COC(=O)c2ccc(O)cc2)c(C)n1CC1COc2ccccc2O1 (stereo not given) the results were NS1 inh inactive, Cruzain inh noDet 25µM and Cruzain Triton inactive.
Cn1c(=O)c2c(SCC(=O)Nc3ccccc3F)nc(-c3ccccc3F)nc2n(C)c1=O was read as NS1 inh inactive.
For CCCC(=O)NC(NC(=S)Nc1ccc(N=Nc2ccccc2)cc1)C(Cl)(Cl)Cl (stereo not given) the results were NS1 inh inactive, Cruzain inh noDet inactive and Cruzain Triton inactive.
Screening COc1ccc2c(c1)C1=NN(/C(C)=C\C(C)=O)C(c3ccccc3)C1CC2 (stereo not given) returned NS1 inh inactive, Cruzain inh noDet 25.1µM and Cruzain Triton inactive.
CCOc1ccccc1-n1nnnc1SCC(=O)Nc1cc2oc3ccccc3c2cc1OC was read as NS1 inh inactive, Cruzain inh noDet 7.94µM and Cruzain Triton inactive.
CCOc1ccc(CC(=O)NNC(=S)NC2CCCCC2)cc1OCC was read as NS1 inh inactive, Cruzain inh noDet inactive and Cruzain Triton inactive.
`CCOCCCn1c(SCC(=O)NCc2ccc3c(c2)OCO3)nc2ccccc2c1=O` gave NS1 inh inactive.
For COC(=O)c1sccc1NC(=O)CSc1nnnn1-c1ccccc1C the results were NS1 inh inactive, Cruzain inh noDet inactive and Cruzain Triton inactive.
For Cc1ccc(OCC(O)CN2CCC(Cc3ccccc3)CC2)c(C)c1 (stereo not given) the results were NS1 inh inactive.
`COc1ccc(Cl)cc1NC(=O)CSc1ncnc2c1oc1ccccc12` gave NS1 inh inactive, Cruzain inh noDet 15.8µM and Cruzain Triton inactive.
For COc1ccc(C(=O)NCC(=O)OCC(=O)NCCC2=CCCCC2)cc1 the results were NS1 inh inactive.
O=C(Nc1cccc(C(F)(F)F)c1)c1ccc2nc(-c3ccco3)c(-c3ccco3)nc2c1 was read as NS1 inh 5.6µM, Cruzain inh noDet inconclusive and Cruzain Triton 14µM.
COc1ccc(-c2[nH]ncc2CN2CCN(c3ccccn3)CC2)c(OC)c1 was read as NS1 inh inactive.
`COC(=O)Cn1c(=NC(=O)c2ccc(Cl)s2)sc2cc(F)ccc21` gave NS1 inh inactive, Cruzain inh noDet 25.1µM and Cruzain Triton inactive.
`N#Cc1cnc(SCC(=O)N2CCCC2)nc1N` gave NS1 inh inactive.
`O=C(Nc1ccc(S(=O)(=O)N2CCOCC2)cc1)c1ccc([N+](=O)[O-])cc1Cl` gave NS1 inh inactive.
O=C(NCc1nc2ncc(Br)cc2[nH]1)c1ccccc1 was read as NS1 inh inactive, Cruzain inh noDet inactive and Cruzain Triton inactive.
Screening CCc1nc2ccc(C(=O)NCCc3ccc(OC)c(OC)c3)cc2nc1CC returned NS1 inh inactive, Cruzain inh noDet inactive and Cruzain Triton inactive.
Screening CCOc1ccc(C2C(C#N)=C(N)Oc3c2c(=O)oc2ccccc32)cc1 (stereo not given) returned NS1 inh inactive, Cruzain inh noDet inactive and Cruzain Triton inactive.
O=C(Nc1nnc(-c2ccc(F)cc2)s1)Nc1ccccc1F was read as NS1 inh inactive.
CC1Cc2ccccc2N1C(=O)CCS(=O)(=O)c1cccc2nonc12 (stereo not given) was read as NS1 inh inactive, Cruzain inh noDet inactive and Cruzain Triton inactive.
`O=C(CCCCCNC(=O)c1ccccc1)N=Nc1c(O)[nH]c2c(Br)cc(Br)cc12` gave NS1 inh inactive.
